High-throughput results deposited in PubChem by several laboratories.
Measles CPE: protection of cells from measles virus; actives 1.5% (n = 140,000); Measles virus-infected cells, CPE protection, absorbance; protection (pct of control), % at 4 µM; in the data active means protection mostly above about 24%, no sharp cut-off; inactive means mostly below about 26%
CYP2C19 inhib: blocks human cytochrome P450 2C19. inhibition, % at 5 µM. P33261. CYP2C19 Supersomes, luciferin-H EGE luminescence, 30 min. actives 21% (n = 96,000);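 active means CYP2C19 inhibition above a set limit at 5 µM in the primary screen, cut at about 50% in these data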;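 further: plate controls were negative control wells for no effect and 2.5 mM tranylcypromine positive control for full effect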
Target sequence (P33261 whole entry, looked up): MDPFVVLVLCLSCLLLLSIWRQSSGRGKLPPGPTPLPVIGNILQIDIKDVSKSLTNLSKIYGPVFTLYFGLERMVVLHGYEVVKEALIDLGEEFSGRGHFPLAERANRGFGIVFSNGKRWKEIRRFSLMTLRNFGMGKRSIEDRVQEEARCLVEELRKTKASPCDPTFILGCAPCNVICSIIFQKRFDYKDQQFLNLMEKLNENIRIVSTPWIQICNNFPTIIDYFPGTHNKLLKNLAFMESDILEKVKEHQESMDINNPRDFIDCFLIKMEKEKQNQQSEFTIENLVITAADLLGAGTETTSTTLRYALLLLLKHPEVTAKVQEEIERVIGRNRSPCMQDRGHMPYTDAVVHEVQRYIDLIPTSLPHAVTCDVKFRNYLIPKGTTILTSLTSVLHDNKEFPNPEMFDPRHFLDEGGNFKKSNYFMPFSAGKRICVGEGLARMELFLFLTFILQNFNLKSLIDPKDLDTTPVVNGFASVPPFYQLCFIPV
CYP2C9 activ: increases human cytochrome P450 2C9 activity. P11712. recombinant CYP2C9, luciferin-H conversion, luminescence; stronger effect = higher value; factor 1 = untreated enzyme, 0 = blocked. activation factor at 5 µM. actives 1.4% (n = 96,000). AID 1024;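 active means activation factor of 2 or more for CYP2C9 at a 5 µM dose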;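 further: 0 = sulfaphenazole-blocked wells and 1 = vehicle-only wells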
CYP2C19 activ: cytochrome P450 2C19 (human) activation | P33261 | recombinant CYP2C19, luciferin-H EGE luminescence; stronger effect = higher value; 0 = fully inhibited enzyme, 1 = untreated enzyme | activation factor at 5 µM | 96,000 tested, under 10 active;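 active means activation factor of at least 2 at 5 µM in the primary screen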;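 further: 0 = wells with 2.5 mM tranylcypromine and 1 = vehicle-only wells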
CYP2C9 inhib: inhibitors of human CYP2C9 | actives 20% (n = 96,000) | inhibition, % at 5 µM | AID 777 | CYP2C9 Supersomes, luciferin-H conversion, luminescence | P11712;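 active means blocking of liver enzyme CYP2C9 beyond about 50% at 5 µM, limit read from the data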
* = called active by the depositor; · = no result shown. Sampled rows, rich in hits. Any-hit rate of the full collection: about 22%.

SMILES	Measles CPE	CYP2C19 inhib	CYP2C9 activ	CYP2C19 activ	CYP2C9 inhib
C/C(=N\NC(=O)c1ccc(Br)cc1)c1ccccc1	9	61*	0.7	0.4	28
N#Cc1c(N)n(CCNC(=O)c2cccs2)c2nc3ccccc3nc12	28	87*	0.8	0.1	16
CC(=O)c1cccc(NC(=O)NC(C)c2ccncc2)c1 (stereo not drawn)	9	85*	0.1	0.2	94*
N#CC(c1ccccc1)N(CCCCl)C(=O)c1ccc(Br)cc1 (stereo not drawn)	5	·	·	·	·
CCOc1cccc(CNn2cnnc2)c1OCc1ccccc1	35	57*	1	0.4	3
CC1=Nc2ccc(C)c3nc(C)cc(c23)N1c1ccc(C)cc1	2	·	·	·	·
CCn1c(C)nc2cc(C(=O)N/N=C/c3ccc(OC)c(O)c3)ccc21	10	·	·	·	·
O=S1(=O)C=CC(Nc2ccccc2)C1 (stereo not drawn)	9	-4	1	1	-2
COC(=O)c1ccc(C(=O)OC)c(-n2c(=O)c3ccccc3c3ccccc3c2=O)c1	4	·	·	·	·
COC(=O)CCc1nc2ccccc2[nH]c1=O	1	22	1.1	0.8	-6
O=C(Nc1cccc(F)c1)c1cccnc1N1CCOCC1	24*	36	0.9	0.6	11
COc1ccc(N2CCN(/C(=N\S(=O)(=O)c3ccccc3)Nc3nc(C)cc(C)n3)CC2)cc1	5	11	0.3	0.9	67*
Cc1cccc(CSCCNC(=O)c2ccc(N(C)S(=O)(=O)c3ccccc3)cc2)c1	12	61*	0.1	0.4	89*
CCSC(SCC)[C@H](O)[C@@H](O)[C@H](O)[C@H](O)CO	23	·	·	·	·
O=C(NC(Nc1nc2ccccc2s1)(C(F)(F)F)C(F)(F)F)c1ccccc1	7	76*	0.1	0.2	92*
O=C(Nc1ccc(-c2nnc(-c3ccco3)o2)cc1)C(c1ccccc1)c1ccccc1	11	-20	0.3	1.2	72*
CC(Sc1nnc(-c2cccnc2)n1-c1ccccc1)C(=O)NCc1ccc2c(c1)OCO2 (stereo not drawn)	9	46	0.1	0.5	91*
CC(=O)NS(=O)(=O)c1ccc(NC(=O)CN2C(=O)C3C4C=CC(C4)C3C2=O)cc1 (stereo not drawn)	21	·	·	·	·
COC(=O)c1cn(CC(=O)NC2CCCCCC2)c2ccccc12	8	·	·	·	·
COc1ccc(CN2CC34C=CC(O3)C(C(=O)O)C4C2=O)cc1 (stereo not drawn)	11	8	1	0.9	3
O=C(CC1C(=O)NCCN1C(=S)Nc1ccccc1)Nc1ccc2c(c1)OCCO2 (stereo not drawn)	6	9	0.4	0.9	59*
COc1ccc(C(=O)COC(=O)CNC(=O)c2cc(OC)cc(OC)c2)cc1	5	·	·	·	·
Cc1nn(-c2ccccc2)c(C)c1/C=N/NC(=O)c1cc(C23CC4CC(CC(C4)C2)C3)[nH]n1	27	16	0.5	0.8	53*
Cc1ccc(C(=O)N/C(=C\c2ccc(-c3ccc([N+](=O)[O-])cc3)o2)C(=O)NC2CCS(=O)(=O)C2)cc1 (stereo not drawn)	8	·	·	·	·
CCOC(=O)C1CCCN(C(=O)C2CCCN(S(C)(=O)=O)C2)C1 (stereo not drawn)	41	-6	1.1	1.1	-7
SMILES	Measles CPE	CYP2C19 inhib	CYP2C9 activ	CYP2C19 activ	CYP2C9 inhib
N#Cc1ccc(CSc2nnc(NC(=O)CN3C(=O)C4CC=CCC4C3=O)s2)cc1 (stereo not drawn)	7	13	0.8	0.9	20
COc1ccccc1NC(=O)N(Cc1ccc2c(c1)OCO2)Cc1nc2ccccc2c(=O)[nH]1	2	3	1	1	0
COc1cccc(CNc2cc(CSc3ccc(Cl)cc3)nc(C)n2)c1	2	94*	0	0.1	96*
O=C(NCCCN=C1NS(=O)(=O)c2ccccc21)c1ccncc1	40	22	0.2	0.8	80*
CC(=NC(C)C)C1=C(O)C(C)OC1=O (stereo not drawn)	5	·	·	·	·
O=C(c1ccco1)N1CCN(Cc2nc3ccccc3c(=O)n2-c2ccc(F)cc2)CC1	9	36	0.3	0.6	70*
CCn1c(Cc2ccccc2)nnc1SCC(=O)Nc1ccc2c(c1)OCO2	4	62*	0.5	0.4	50
C/C(Cl)=C/CN1C(=O)C2C3C=CC(C3)C2C1=O (stereo not drawn)	14	73*	0.7	0.3	29
CCOC(=O)c1c(-c2ccccc2)csc1NC(=O)c1cc(S(=O)(=O)N2CCOCC2)ccc1C	3	·	·	·	·
Cn1nc(-c2ccc(Cl)cc2)c2cc(C(=O)NCCCN3CCOCC3)sc21	-1	29	0.4	0.7	58*
COc1ccc(NC(=O)Cn2nnc(-c3ccccc3N)n2)cc1OC	2	-14	1	1.1	3
O=C1OC(c2ccc(Cl)cc2)/C(=C(/O)c2ccccc2)C1=O (stereo not drawn)	12	-7	0.5	1.1	53*
CCCCCCOC(=O)Nc1ccc(S(=O)(=O)Nc2cccc([N+](=O)[O-])c2)cc1	8	·	·	·	·
